The supplement of paper PMC12632987
The full ranking holds about 4,500 sequences; the median of “median log2 fold change of GCK-ALFA target abundance (FLAG IP / Myc IP barcode read proportion)” is about 0.078, and the lowest 2% start at about -0.6. The full list was thinned out, with the lowest values kept by preference.

B1: GBRAP_35_5569 (protein)
chain: STDETIVEMTVNTIEALTLAVPDLDPATLETITRQVVALAREVIEDIKNNLEGLKRILEALRALLAAIRARGLDDPHLQAAAAAVEEAIRLAEKAIKEAE
B2: GBRAP_184_5315 (protein)
chain: EVIRRFITVETKEEAEKKLKEIKEEIKKSGKKYTVYIEVKNPTKELIDTVFEEIKKMKEEGVDADFILVVEEPVDEEMEDYIVEKAKEAGARAVIALPEE
B3: GBRAP_11_2707 (protein)
chain: KKEKLKEIAKLAAEAAALTEQLLKEGVDNKELQAKLTAKIKELTELVKKYADESLKKLAEIAKELWEKALADPENKEQYLKELLATLRVLEGQALLEIEE
B4: GBRAP_52_6040 (protein)
chain: MRERMRRLAREIVELVRAGRLEEARERIRELVETLSLEELELLGEELAELAREAEPEDLDAVMEVALMLADELEKAGYPEVFADDLEARVARAAVENLER
B5: GBRAP_11_2896 (protein)
chain: KKEKLKEAAELAEKAAKLLEELIKEGPDNEELRKKAEEALEKLLELAKKYLDESSVELAESALELFEKAKEDPENAKEYLEQALAYVRVLEGQVLLEIEE
B6: GBRAP_43_5752 (protein)
chain: MEEIIEGAVDFATLAAEDPNISEEQKLKIAKDVFEIVADEGIKLPEELSKLTRALAKSLSLEQLKELLKHLKELAEKYPELKEDFEANAKIIEEAIKKKE
B7: GBRAP_35_5553 (protein)
chain: DFDKEVIEMVRATAEDLLLAVDDLPVDTLITMATQIAELTLKVAKDEKENKEELKELLEATLELLDAVIEKAEKEGAPEEDIEKLRKLKKELEEALKEAE
B8: GBRAP_160_4282 (protein)
chain: GEKLKELAEELREDRDEILSLVDKISAEEVRTFAVTSLGSILMEAIDGELLTDEEEDELAKIIDDLEAELDALKDASPEEIRAAIEKHFDKAIELLEKAA
B9: GBRAP_125_3047 (protein)
chain: SLEELVEALRLLAKKLGYSEEEVEEIARLARKYGVKGTLIAILLAEGEEELAELAAKLTDEQVAEVLLELKAWLEENPDASKEEVLKKLRELLEKALAKT
B10: GBRAP_52_5975 (protein)
chain: MREEMRRLAEEAVALMLAGDREGARALLEEIAETKTEEEITLFMEELAELAKTATPEERDAIVEVALLAEDIWLEAGFDEALADSNVARVAAAAYAAEQA
B11: GBRAP_128_3472 (protein)
chain: GVEEVRKWTKEVMEKMKTADDEEFRELATELAERLLTLPLEEVEAAVEVIKEHLPELTAEKLEILAEVLREARPQATPEKAALFADVESEALLLAEELEE
B12: GBRAP_52_5855 (protein)
chain: SKEKMRKLAEELLKLKLAGKEEELEKKVKELVATLSEEEILELLKELAELAKKANKEEAEAIAEVAELLADEAEKAGFDEDELSYELAKVYAAAYKVLQK
B13: GBRAP_35_5567 (protein)
chain: SFDETTAEMMVNTIEALTEAVEDIDPETLKTITEQITKAAKKVIEEIKDNKEALEKIKKALEKLLKALEKRGLDDPNVKAAAEAVKEAIKEAEKAIKEAE
B14: GBRAP_52_6372 (protein)
chain: REAEARAIVDELLALAEAGDEEGVEALVREVLASGDGALQAAVLREIRRRLEARDHPDPEALLRLAAIVADEVLEAEVDSPEVWAALTALAAAALALERA
B15: GBRAP_160_4778 (protein)
chain: SEKVEELKKSIEEAKEEILESIDTESPEETIIVVKGETGLILAEAYELEIDNDELEDALDEIGDELIEEMKKNKNASKEELKKIVEEYTEKALKKIEELT
B16: GBRAP_43_5750 (protein)
chain: MEEIIEGHVDFALLAAEDPNISEEQKLKIAKDTFDILADENISLPEESSKLTEALAKSLSLEQLKELLAHLKELAKKYPELKELFDKNSKIIEEAIKKLE
B17: GBRAP_80_6795 (protein)
chain: AEERLKKALEEIEKLDKELAKKVKEIVEIAREMGVSTEDLADFAEAIAELLKLDKEKARELVEELKEELEELKKEGNKAEAEAAVRVYAGEALLEVEELE
B18: GBRAP_160_4201 (protein)
chain: SEKVEKVIRLLREETERVIAEVPELSREEVANLADVEYGSVLMEAVELGIENDEILDTIADAADEIRRFLEENRDASVEEIKRGIREITERAIEEIKKIA
B19: GBRAP_160_4006 (protein)
chain: SEEAEKLIKEIKEIFEELKKDIEGLTPEERLTLAKGYAGEILQLAESSKVISDEAVDKIAEILDEFLEELEKNKNAPLEYWKKLIEETLKKIEEVIKEDS

Target: GABARAP, O95166
Test: median log2 fold change of GCK-ALFA target abundance (FLAG IP / Myc IP barcode read proportion) (log2 ratio); each designed protein is fused to an ALFA-tag nanobody in HEK293 cells to bring the named protein to FLAG-tagged glucokinase (GCK); Myc marks an untargeted standard; higher = target protein stabilised (more abundant)
Conditions: target protein: 3xFLAG-MCP-GCK-ALFA reporter; HEK293 landing pad (RPLP)
In short: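 An ALFA-nanobody-fused binder library was recombined into HEK293 landing-pad cells and induced with 2 μg mL^−1 doxycycline. Cells were transfected with a plasmid expressing a FLAG-tagged target and a Myc-tagged standard. After 48 h, lysates underwent anti-FLAG and anti-Myc immunoprecipitation, and circular RNA barcodes were reverse transcribed, amplified and sequenced. Target abundance is the per-binder median log2 ratio of FLAG to Myc barcode read proportions. Barcodes needed ≥10^−7 proportion in both replicates, binders ≥3 barcodes per replicate, and a 10^−6 pseudocount was added; the two replicates were pooled.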

Chain of GABARAP, O95166 (O95166 whole entry, the tested form may be a part): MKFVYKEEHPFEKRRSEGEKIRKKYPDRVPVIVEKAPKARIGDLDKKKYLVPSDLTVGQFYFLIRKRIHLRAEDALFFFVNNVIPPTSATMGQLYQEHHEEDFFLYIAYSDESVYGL

In order of falling “median log2 fold change” value:
1. B16  0.475
2. B13  0.378
3. B2  0.243
4. B5  0.203
5. B15  0.139
6. B3  0.13
7. B6  0.108
8. B10  0.107
9. B17  0.0713
10. B11  0.00124
11. B19  -0.00151
12. B12  -0.0898
13. B18  -0.204
14. B9  -0.274
15. B8  -0.356
16. B4  -0.365
17. B14  -0.638
18. B7  -0.742
19. B1  -0.994
